A short description of assay [1]: ATG_GRE_CIS: Attagene CIS-FACTORIAL HepG2 Assay for human Glucocorticoid Response Elements (GRE) (AID 2282947; active = hit-call score of the fitted dose curve at least 0.9, where 1 is the maximum; inactive = score below 0.9). Conditions: HepG2 GRE cis-reporter, Attagene multiplex mRNA; actives raise or lower the signal. The gist of the method: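 HepG2, transient cis-reporter transfection, 24 h. Reporter mRNA: RT-PCR then CE, fluorescence. Fit both directions vs DMSO.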
The nature of assay [2]: ATG_PBREM_CIS: Attagene CIS-FACTORIAL HepG2 Assay for human Phenobarbital-responsive Enhancer Module (PBREM) (AID 2282955; active = hit-call score of the fitted dose curve at least 0.9, where 1 is the maximum; inactive = score below 0.9). Conditions: HepG2 PBREM cis-reporter, Attagene multiplexed transcription; actives raise or lower the signal. The gist of the method:
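Multiplexed cis-reporter readout in human hepatoma HepG2 cells; PBREM-regulated transcript quantified after 24 h exposure by fluorescent RT-PCR fragment analysis. Signal changes up or down fitted relative to DMSO.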

In assay [3] the target is Transcription factor Sp1 (Homo sapiens) (UniProt P08047). The assay is described as follows: ATG_Sp1_CIS: Attagene CIS-FACTORIAL HepG2 Assay for human Specificity Protein 1 (Sp1) (AID 2282961; active = hit-call score of the fitted dose curve at least 0.9, where 1 is the maximum; inactive = score below 0.9). Conditions: HepG2 Sp1 cis-reporter transcription, actives raise or lower the signal. The gist of the method:
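Chemicals are dosed onto HepG2 cells transfected with multiple cis-promoter reporter constructs, and after 24 h reporter RNA is reverse-transcribed, PCR-amplified and resolved by capillary electrophoresis for fluorescence quantitation; activity is scored up or down against DMSO.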

Assay [4] deals with Signal transducer and activator of transcription 3 (Homo sapiens) (UniProt P40763). The assay is described as follows: ATG_STAT3_CIS: Attagene CIS-FACTORIAL HepG2 Assay for human Signal Transducer and Activator of Transcription 3 (STAT3) (AID 2282963; active = hit-call score of the fitted dose curve at least 0.9, where 1 is the maximum; inactive = score below 0.9). Conditions: HepG2, Attagene cis-factorial STAT3 reporter transcription; actives raise or lower the signal. The gist of the method: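 Uses human liver HepG2 transiently carrying cis-regulated reporter transcription units. Following 24 h dosing, reporter mRNA induction was detected by RT-PCR and capillary electrophoresis, analysed bidirectionally versus DMSO.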
Signal transducer and activator of transcription 3 (Homo sapiens), sequence (P40763 whole entry, looked up): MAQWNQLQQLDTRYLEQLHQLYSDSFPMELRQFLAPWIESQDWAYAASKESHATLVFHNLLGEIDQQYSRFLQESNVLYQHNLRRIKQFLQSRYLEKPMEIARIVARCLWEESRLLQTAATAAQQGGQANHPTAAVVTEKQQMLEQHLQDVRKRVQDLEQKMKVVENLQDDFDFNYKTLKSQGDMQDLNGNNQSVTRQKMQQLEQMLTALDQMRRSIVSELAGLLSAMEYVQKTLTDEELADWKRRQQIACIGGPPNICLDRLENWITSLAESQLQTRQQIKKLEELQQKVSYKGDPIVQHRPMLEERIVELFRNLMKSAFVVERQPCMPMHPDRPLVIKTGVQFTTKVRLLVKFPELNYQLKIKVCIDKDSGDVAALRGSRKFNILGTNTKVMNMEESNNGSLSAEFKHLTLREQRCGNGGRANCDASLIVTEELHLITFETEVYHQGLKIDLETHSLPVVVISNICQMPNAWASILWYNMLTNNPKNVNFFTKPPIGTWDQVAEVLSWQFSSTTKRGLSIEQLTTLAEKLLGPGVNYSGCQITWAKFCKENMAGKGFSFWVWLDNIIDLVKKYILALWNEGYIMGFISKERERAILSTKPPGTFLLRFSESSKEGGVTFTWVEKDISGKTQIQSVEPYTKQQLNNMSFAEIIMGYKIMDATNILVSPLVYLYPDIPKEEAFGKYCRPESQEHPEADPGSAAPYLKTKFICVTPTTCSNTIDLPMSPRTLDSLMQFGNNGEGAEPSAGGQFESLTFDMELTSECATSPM

The target in assay [5] is Hepatocyte nuclear factor 4-alpha (Homo sapiens) (UniProt P41235). Description: ATG_HNF4a_TRANS: Attagene TRANS-FACTORIAL HepG2 Assay for human Hepatocyte Nuclear Factor 4 alpha (HNF4a) (AID 2282982). Conditions: HepG2 HNF4a transactivation reporter, mRNA readout. The procedure, abridged: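 Using HepG2 liver cells transfected with GAL4-UAS reporter units, chemical-induced mRNA increases were assessed after 24 hours. Fluorescent RT-PCR fragments were separated by capillary electrophoresis and compared with DMSO negative controls.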
Hepatocyte nuclear factor 4-alpha (Homo sapiens), sequence (P41235 whole entry, looked up, the tested form may be a part): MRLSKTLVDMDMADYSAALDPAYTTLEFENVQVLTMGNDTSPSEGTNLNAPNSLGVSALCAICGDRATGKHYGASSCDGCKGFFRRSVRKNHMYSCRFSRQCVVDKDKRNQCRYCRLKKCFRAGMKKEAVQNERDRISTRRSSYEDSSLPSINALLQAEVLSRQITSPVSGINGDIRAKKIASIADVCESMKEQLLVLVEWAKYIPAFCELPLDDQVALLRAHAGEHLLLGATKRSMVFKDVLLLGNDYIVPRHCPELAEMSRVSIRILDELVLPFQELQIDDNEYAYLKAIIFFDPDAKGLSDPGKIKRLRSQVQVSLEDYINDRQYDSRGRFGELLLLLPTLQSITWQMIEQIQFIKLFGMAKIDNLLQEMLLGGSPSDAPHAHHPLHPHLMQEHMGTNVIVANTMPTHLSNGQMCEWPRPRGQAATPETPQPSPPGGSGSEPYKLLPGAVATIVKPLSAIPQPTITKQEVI

Assay [6] in a line: ATG_M_32_TRANS: Attagene TRANS-FACTORIAL HepG2 Assay for M32 Transcription Factor (Internal Marker) (AID 2282984).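 Note: transcript level of a background control reporter unit measured by RT-PCR and capillary electrophoresis.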 Conditions: HepG2 Attagene TRANS M32 internal marker reporter. The gist of the method: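 Fluorescence-detected mRNA induction, HepG2 liver cells, 24 h after dosing. Multiple GAL4-UAS reporter units introduced by transient transfection; background-control endpoint analysed for gain of signal against DMSO.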

Assay [7] addresses Transcriptional activator Myb (Homo sapiens) (UniProt P10242). Description: ATG_Myb_CIS: Attagene CIS-FACTORIAL HepG2 Assay for human Myeloblastosis (Myb) Proto-Oncogene Transcription Factor (AID 2282986; active = hit-call score of the fitted dose curve at least 0.9, where 1 is the maximum; inactive = score below 0.9). Conditions: HepG2 Attagene CIS-FACTORIAL Myb reporter transcription; actives raise or lower the signal. The procedure, abridged: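 Using HepG2 liver cells bearing transiently transfected cis-promoter reporter constructs, the assay measures induction or loss of reporter mRNA after 24 hours of dosing. Detection used fluorescently labeled RT-PCR products separated by capillary electrophoresis.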

Assay [8] can be described thus: ATG_NFI_CIS: Attagene CIS-FACTORIAL HepG2 Assay for human Nuclear Factor I (NFI) (AID 2282989; active = hit-call score of the fitted dose curve at least 0.9, where 1 is the maximum; inactive = score below 0.9). Conditions: HepG2 cis-regulatory reporter, NFI response element transcription; actives raise or lower the signal. The procedure, abridged: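 HepG2, transient MRTU, 24 h exposure; RNA→cDNA→PCR→FAM label→HpaI→CE fluorescence. Bidirectional fit, DMSO = baseline.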
Assay [9] has as its target Peroxisome proliferator-activated receptor gamma (Homo sapiens) (UniProt P37231). The assay is described as follows: ATG_PPARg_TRANS: Attagene TRANS-FACTORIAL HepG2 Assay for human Peroxisome Proliferator-activated Receptor-gamma (PPARg) (AID 2283007). The procedure, abridged:
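Chimeric NR-Gal4 transactivation is measured in transiently transfected HepG2 cells by reporter mRNA induction at 24 h. Detection uses RT-PCR with fluorescent labelling and capillary electrophoresis; DMSO defines baseline.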

Assay [10] in a line: ACEA_ER_AUC_viability: ACEA Biosciences xCELLigence Real-Time Cell Analysis on Estrogen Receptor Agonism for Viability (AID 2283782).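 Note: hit means loss of impedance signal meaning reduced cell growth or viability.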 The gist of the method:
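Continuous-exposure impedance cell analysis uses T-47D cells in charcoal-stripped serum, eight 1:4 dilutions topping at 100 uM final, biological duplicate. Area under the growth curve at 80 h is fitted against DMSO baseline.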

Assay [11] can be described thus: ATG_RORE_CIS: Attagene CIS-FACTORIAL HepG2 Assay for human RAR-related Orphan Receptor Element (RORE) (AID 2282959; active = hit-call score of the fitted dose curve at least 0.9, where 1 is the maximum; inactive = score below 0.9). Conditions: HepG2 Attagene cis-factorial RORE reporter, mRNA; actives raise or lower the signal. The gist of the method:
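Transfect HepG2 with MRTUs; treat 24 h; extract RNA; RT with oligo(dT); PCR with reporter-specific primers; 6-FAM primer extension; HpaI digest 2 h at 37 C; capillary electrophoresis. Fit vs DMSO, bidirectional.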

In assay [12] the target is human Retinoid X Receptor beta (RXRb), RXRB (gene 6257) (UniProt P28702). The assay is described as follows: ATG_RXRb_TRANS: Attagene TRANS-FACTORIAL HepG2 Assay for human Retinoid X Receptor beta (RXRb) (AID 2283013). The procedure, abridged: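 Read-out: reporter mRNA induction via RT-PCR plus capillary electrophoresis fluorescence, analysed as signal increase relative to DMSO. Cells were human HepG2, transiently transfected with GAL4-UAS reporter constructs and chimeric receptor-Gal4 fusions, dosed for 24 h.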
human Retinoid X Receptor beta (RXRb), RXRB (gene 6257), sequence (P28702 whole entry, looked up, the tested form may be a part): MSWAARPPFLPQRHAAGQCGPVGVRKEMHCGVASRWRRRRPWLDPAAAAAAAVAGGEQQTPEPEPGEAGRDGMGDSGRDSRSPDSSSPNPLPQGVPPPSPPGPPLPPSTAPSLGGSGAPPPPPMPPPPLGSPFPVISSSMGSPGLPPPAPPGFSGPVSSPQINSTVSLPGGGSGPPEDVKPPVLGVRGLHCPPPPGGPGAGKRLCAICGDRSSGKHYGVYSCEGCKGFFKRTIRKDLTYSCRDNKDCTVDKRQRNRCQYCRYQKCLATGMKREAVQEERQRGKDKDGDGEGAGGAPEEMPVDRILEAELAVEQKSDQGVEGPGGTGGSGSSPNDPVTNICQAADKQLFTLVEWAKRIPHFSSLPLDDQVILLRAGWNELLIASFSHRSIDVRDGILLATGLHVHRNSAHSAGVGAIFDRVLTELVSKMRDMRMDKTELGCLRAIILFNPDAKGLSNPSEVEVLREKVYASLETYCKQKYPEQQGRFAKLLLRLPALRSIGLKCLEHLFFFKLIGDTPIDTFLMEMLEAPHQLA

Assay [13] in a line: TOX21_p53_BLA_p2_viability: Viability Assessment in the Tox21 HCT-116 p53 Agonism Beta-lactamase Assay, Phase 2 (AID 2283591).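 Note: actives lower the ATP signal meaning cytotoxicity.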 The gist of the method:
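HCT-116 p53-bla cells (4000/well) rested 5 h at 37C, then received compounds in DMSO (217-fold dilution) for 16 h at 37C, 5% CO2. After the CCF4 read, CellTiter-Glo was added; ATP luminescence was read after 30 min at room temperature.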

The target of assay [14] is Cellular tumor antigen p53 (Homo sapiens) (UniProt P04637). Description: TOX21_p53_BLA_p2_ratio: Tox21 HCT-116 p53 Agonism Beta-lactamase Assay, Ratio, Phase 2 (AID 2283592). The procedure, abridged: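 Readout: blue/green (460/530 nm) FRET emission ratio after 2 h CCF4-AM loading at room temperature, excitation 405 nm. HCT116 p53 bla cells, 16 h compound exposure at 37C, 5% CO2; agonist direction fitted against DMSO baseline.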
Cellular tumor antigen p53 (Homo sapiens), sequence (P04637 whole entry, looked up): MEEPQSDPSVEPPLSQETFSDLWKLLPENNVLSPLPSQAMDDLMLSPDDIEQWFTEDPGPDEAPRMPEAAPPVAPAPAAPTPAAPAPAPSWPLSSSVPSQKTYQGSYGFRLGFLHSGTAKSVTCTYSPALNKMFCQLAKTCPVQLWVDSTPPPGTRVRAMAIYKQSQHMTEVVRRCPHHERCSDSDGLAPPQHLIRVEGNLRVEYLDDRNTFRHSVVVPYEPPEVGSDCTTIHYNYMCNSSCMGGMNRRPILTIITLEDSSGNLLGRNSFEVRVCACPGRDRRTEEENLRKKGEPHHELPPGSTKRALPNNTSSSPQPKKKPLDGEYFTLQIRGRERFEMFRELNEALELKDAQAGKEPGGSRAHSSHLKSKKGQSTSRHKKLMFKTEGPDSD

The target is the same in assay [15]. The assay is described as follows: TOX21_p53_BLA_p3_ratio: Tox21 HCT-116 p53 Agonism Beta-lactamase Assay, Ratio, Phase 3 (AID 2283596). The gist of the method:
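Cells were seeded at 4000/well, rested 5 h at 37C, then dosed with DMSO compound solutions (217-fold dilution) for 16 h. CCF4-AM substrate was loaded for 2 h at room temperature, and the 460/530 nm emission ratio was fitted for gain of signal versus DMSO.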

A short description of assay [16]: TOX21_p53_BLA_p4_viability: Viability Assessment in the Tox21 HCT-116 p53 Agonism Beta-lactamase Assay, Phase 4 (AID 2283597).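 Note: hits lower the luminescence signal meaning cytotoxicity.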 The gist of the method:
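ATP content by CellTiter-Glo luminescence, 30 min RT, read after the beta-lactamase ratio step. Cells: HCT116, 4000/well, compound added after 5 h, exposure 16 h at 37C. Signal loss = reduced viability.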

Assay [17] deals with Cellular tumor antigen p53 (Homo sapiens) (UniProt P04637). The assay is described as follows: TOX21_p53_BLA_p5_ratio: Tox21 HCT-116 p53 Agonism Beta-lactamase Assay, Ratio, Phase 5 (AID 2283599). The procedure, abridged: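 HCT-116 cells carrying a p53-inducible beta-lactamase reporter were seeded at 4000 cells/well and dosed after 5 h with compound in DMSO (217-fold dilution). After 16 h at 37C, CCF4-AM substrate was added for 2 h, and the 460/530 nm emission ratio was scored as gain-of-signal versus DMSO.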

The nature of assay [18]: TOX21_p53_BLA_p5_viability: Viability Assessment in the Tox21 HCT-116 p53 Agonism Beta-lactamase Assay, Phase 5 (AID 2283600). The procedure, abridged:
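ATP luminescence (CellTiter-Glo, 30 min, RT) served as the viability read-out, with loss of signal indicating cytotoxicity. Compounds in DMSO were pinned at a 217-fold dilution onto 4000 cells/well and incubated 16 h, 37C.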

In assay [19] the target is Cellular tumor antigen p53 (Homo sapiens) (UniProt P04637). Description: TOX21_p53_BLA_p4_ratio: Tox21 HCT-116 p53 Agonism Beta-lactamase Assay, Ratio, Phase 4 (AID 2283601). The procedure, abridged:
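HCT116 cells carrying an inducible beta-lactamase reporter were plated at 4000 cells/well, rested 5 h, then exposed to compounds in DMSO (217-fold dilution) for 16 h at 37C. CCF4-AM substrate was loaded 2 h at room temperature; 460/530 nm emission ratio scored gain-of-signal versus DMSO.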

A short description of assay [20]: ATG_M_06_TRANS: Attagene TRANS-FACTORIAL HepG2 Assay for M06 Transcription Factor (Internal Marker) (AID 2282983).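 Note: reporter transcript level by RT-PCR then capillary electrophoresis fluorescence.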 Conditions: HepG2 Attagene TRANS M06 internal marker reporter. The gist of the method: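 Read-out: fluorescent reporter cDNA fragments resolved by capillary electrophoresis after RT-PCR and HpaI cut. Source cells were HepG2 carrying transfected multi-reporter GAL4 constructs, dosed 24 h. Increase over DMSO control analysed.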

The structures appear in SMILES notation. Records with an inconclusive call do not appear. Some compounds were tested as several samples or in several runs, with calls that do not always agree. Active and inactive are the calls of the source. Rule for the calls, unless noted: active = hit-call score of the fitted dose curve at least 0.9, where 1 is the maximum; inconclusive = response in the unintended direction; inactive = score below 0.9.

Transcription factor Sp1 (Homo sapiens), sequence (P08047 whole entry, looked up): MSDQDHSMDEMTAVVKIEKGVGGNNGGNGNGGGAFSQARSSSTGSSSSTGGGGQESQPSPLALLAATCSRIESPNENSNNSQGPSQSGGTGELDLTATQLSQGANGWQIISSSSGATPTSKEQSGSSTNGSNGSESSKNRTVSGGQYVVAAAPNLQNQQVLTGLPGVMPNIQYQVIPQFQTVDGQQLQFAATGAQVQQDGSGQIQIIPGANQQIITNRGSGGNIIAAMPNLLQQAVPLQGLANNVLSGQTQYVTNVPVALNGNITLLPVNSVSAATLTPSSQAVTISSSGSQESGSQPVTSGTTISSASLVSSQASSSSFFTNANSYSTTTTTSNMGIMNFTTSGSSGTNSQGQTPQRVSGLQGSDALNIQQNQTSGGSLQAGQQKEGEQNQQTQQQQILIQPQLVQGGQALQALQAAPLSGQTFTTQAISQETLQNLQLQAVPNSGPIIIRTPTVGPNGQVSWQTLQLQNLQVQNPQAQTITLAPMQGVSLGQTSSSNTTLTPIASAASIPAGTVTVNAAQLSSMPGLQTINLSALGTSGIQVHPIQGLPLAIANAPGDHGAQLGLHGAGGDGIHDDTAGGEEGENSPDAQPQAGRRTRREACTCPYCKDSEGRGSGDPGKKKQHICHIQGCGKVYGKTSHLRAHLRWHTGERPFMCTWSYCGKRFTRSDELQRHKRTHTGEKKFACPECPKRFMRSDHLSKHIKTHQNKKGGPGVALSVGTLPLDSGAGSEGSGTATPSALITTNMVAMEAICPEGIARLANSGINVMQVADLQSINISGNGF
Transcriptional activator Myb (Homo sapiens), sequence (P10242 whole entry, looked up): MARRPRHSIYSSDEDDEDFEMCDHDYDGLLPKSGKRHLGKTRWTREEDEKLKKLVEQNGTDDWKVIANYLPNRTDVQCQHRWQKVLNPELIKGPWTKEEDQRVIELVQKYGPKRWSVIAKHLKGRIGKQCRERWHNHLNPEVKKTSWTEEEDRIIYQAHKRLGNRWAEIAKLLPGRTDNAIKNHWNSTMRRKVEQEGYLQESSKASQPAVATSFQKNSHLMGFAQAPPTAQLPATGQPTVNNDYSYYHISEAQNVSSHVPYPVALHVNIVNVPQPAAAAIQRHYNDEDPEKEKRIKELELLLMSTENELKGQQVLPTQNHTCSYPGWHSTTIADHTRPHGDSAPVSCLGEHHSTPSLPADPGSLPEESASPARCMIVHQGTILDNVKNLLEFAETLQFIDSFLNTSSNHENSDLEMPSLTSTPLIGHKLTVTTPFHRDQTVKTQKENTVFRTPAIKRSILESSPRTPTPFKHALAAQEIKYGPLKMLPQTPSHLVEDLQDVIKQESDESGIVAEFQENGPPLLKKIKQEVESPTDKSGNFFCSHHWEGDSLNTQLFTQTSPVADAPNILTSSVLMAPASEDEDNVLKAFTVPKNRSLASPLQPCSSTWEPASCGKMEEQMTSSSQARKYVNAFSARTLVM
Peroxisome proliferator-activated receptor gamma (Homo sapiens), sequence (P37231 whole entry, looked up, the tested form may be a part): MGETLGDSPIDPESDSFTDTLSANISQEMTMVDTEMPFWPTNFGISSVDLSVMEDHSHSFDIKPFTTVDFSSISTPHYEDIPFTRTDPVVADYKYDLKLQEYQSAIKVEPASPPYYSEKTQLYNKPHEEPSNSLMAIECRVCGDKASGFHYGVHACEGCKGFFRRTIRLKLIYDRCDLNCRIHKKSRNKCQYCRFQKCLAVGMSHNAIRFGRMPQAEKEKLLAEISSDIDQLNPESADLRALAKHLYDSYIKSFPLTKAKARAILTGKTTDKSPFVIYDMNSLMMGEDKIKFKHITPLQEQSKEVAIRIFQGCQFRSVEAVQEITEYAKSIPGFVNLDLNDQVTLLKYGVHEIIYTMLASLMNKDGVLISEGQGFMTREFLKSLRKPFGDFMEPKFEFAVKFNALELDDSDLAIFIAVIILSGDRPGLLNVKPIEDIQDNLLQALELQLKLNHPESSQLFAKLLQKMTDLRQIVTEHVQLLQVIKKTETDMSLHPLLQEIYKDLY

What is called AC50 is the midpoint of the concentration-response curve, whichever way the signal moves. For `O=P1(NCCCl)OCCCN1CCCl` (stereo not drawn), the compound was classed as inactive in assay [1], in assay [2], in assay [3], in [4], in assay [5] and in [6]. The outcome in assay [7], in assay [8] and in assay [9] was inactive. Further, the half-maximal activity concentration (AC50) in assay [10] is 37.7 µM (active).
`C=Cc1cccc(CCl)c1`: the results for the AC50 in [1] and in assay [3] were 100 µM (active) and 25.5 µM (active), respectively. For the same compound, the result in assay [2], in assay [11], in assay [4], in assay [5], in assay [6] and in assay [7] was inactive. Further, the compound was called inactive in assay [12], in assay [13], in assay [14], in assay [15], in assay [16] and in assay [17]. The result in assay [18] and in assay [19] was inactive.
For the compound `CCOP(=O)(OCC)OCC`, the call in assay [1], in assay [2], in [11], in assay [3], in assay [4] and in [5] was inactive. In addition, the compound was called inactive in assay [6], in assay [7], in [8], in assay [9], in assay [12] and in assay [13]. Besides, the outcome in assay [14], in assay [15], in assay [16], in assay [17], in assay [18] and in [19] was inactive. Also, the compound was called inactive in [10].
Consider `CC(C)(O)C#N`, for which the outcome in [2], in assay [11], in [3], in assay [5], in assay [20] and in assay [6] was inactive. Moreover, the result in assay [7], in [9], in [13], in assay [14], in [15] and in [16] was inactive. The outcome in assay [17], in assay [18], in [19] and in assay [10] was inactive. For the same compound, in assay [12], the AC50 was 78.5 µM (active).
`[Cl-].[Cl-].[Cl-].[Yb+3]`: the compound was classed as inactive in [11], in [3], in [5], in [7], in assay [9] and in [13]. Further, the outcome in assay [16] and in assay [10] was inactive.
Regarding `CC(C)CCCCCCCOC(=O)c1ccccc1C(=O)OCCCCCCCC(C)C`, the compound was classed as inactive in [1], in [2], in assay [6], in assay [7], in [8] and in [14]. Also, the result in assay [17] and in [10] was inactive.
For `Oc1cc(Cl)ccc1Cl`, the compound was called inactive in assay [1], in [3], in assay [4], in assay [20], in [6] and in [7]. The outcome in assay [8], in [9], in assay [14], in assay [15], in [16] and in assay [17] was inactive. For the same compound, the compound was classed as inactive in assay [18].
In the case of `C=CC(=O)OC`, the outcome in [2], in [11], in [3], in assay [4], in assay [5] and in [20] was inactive. In addition, the result in assay [6], in assay [7], in assay [12], in assay [13], in assay [14] and in [18] was inactive. Also, in assay [19], the result was inactive.
`O=C1C=CC(=O)C=C1`: the result in assay [2], in assay [11], in [4], in assay [5], in assay [20] and in assay [6] was inactive. Moreover, the call in assay [8], in assay [9], in assay [13], in [14], in assay [15] and in [16] was inactive. In addition, the result in [17] and in assay [18] was inactive. Besides, the concentration at half-maximal activity (AC50) was 71.3 µM (active) in [15] and 73.5 µM (active) in assay [10].
As for `C[N+](C)(C)CC(=O)O`, the compound was classed as inactive in [11], in [3], in assay [4], in [5], in assay [6] and in assay [7]. The outcome in assay [8] was inactive. Moreover, in assay [10], the AC50 is 25.6 µM (active).

Values taken from PubChem BioAssay (EPA / NIEHS).
